Assay results: PubChem BioAssay (EPA / NIEHS)
Results filed as inconclusive are left out. Active and inactive are the calls of the source. How the source made its calls: active means hit-call score of the fitted dose curve at least 0.9, where 1 is the maximum; inconclusive means response in the unintended direction; inactive means score below 0.9.

The molecules below were run against Nuclear receptor subfamily 4 group A member 2 (Homo sapiens) (UniProt P43354) (assay: ATG_NURR1_TRANS: Attagene TRANS-FACTORIAL HepG2 Assay for human Nuclear Receptor Related Protein 1 (NURR1) (AID 2282985)). Conditions: HepG2 Attagene TRANS reporter, mRNA readout.
Nuclear receptor subfamily 4 group A member 2 (Homo sapiens), sequence (P43354 whole entry, looked up): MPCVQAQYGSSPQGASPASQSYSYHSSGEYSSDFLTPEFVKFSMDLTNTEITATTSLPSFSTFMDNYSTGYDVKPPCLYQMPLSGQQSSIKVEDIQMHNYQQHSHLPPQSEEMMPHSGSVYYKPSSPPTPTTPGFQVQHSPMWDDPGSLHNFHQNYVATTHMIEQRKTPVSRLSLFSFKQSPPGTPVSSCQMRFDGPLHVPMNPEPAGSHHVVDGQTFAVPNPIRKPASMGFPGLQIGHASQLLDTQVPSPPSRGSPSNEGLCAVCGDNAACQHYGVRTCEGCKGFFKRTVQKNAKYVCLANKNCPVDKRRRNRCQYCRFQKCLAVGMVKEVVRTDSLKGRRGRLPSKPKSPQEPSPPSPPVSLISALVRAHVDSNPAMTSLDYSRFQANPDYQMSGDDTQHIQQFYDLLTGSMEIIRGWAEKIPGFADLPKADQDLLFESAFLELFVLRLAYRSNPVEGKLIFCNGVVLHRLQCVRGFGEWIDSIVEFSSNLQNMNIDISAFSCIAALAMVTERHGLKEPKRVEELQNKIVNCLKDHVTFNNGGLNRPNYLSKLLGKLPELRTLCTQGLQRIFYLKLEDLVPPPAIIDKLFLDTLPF
Method: ATG_TRANS is a cell-based, multiplexed-readout assay that uses HepG2, a human liver cell line, with measurements taken at 24 hours after chemical dosing in a 24-well plate.ATG_NURR1_TRANS is one of 30 assay component(s) measured or calculated from the ATG_TRANS assay. It is designed to make measurements of mRNA induction, a form of inducible reporter, as detected with fluorescence intensity signals by Reverse transcription polymerase chain reaction (RT-PCR) and Capillary electrophoresis technology.Data from the assay component ATG_NURR1_TRANS was analyzed into 1 assay endpoint. This assay endpoint, ATG_NURR1_TRANS, was analyzed in the positive analysis fitting direction relative to DMSO as the negative control and baseline of activity. Using a type of inducible reporter, measures of mRNA for gain-of-signal activity can be used to understand the reporter gene at the transcription factor-level as they relate to the gene NR4A2. Furthermore, this assay endpoint can be referred to as a primary readout, because this assay has produced multiple assay endpoints where this one serves a reporter gene function. To generalize the intended target to other relatable targets, this assay endpoint is annotated to the nuclear receptor intended target family, where the subfamily is orphan.
Human liver HepG2 cells are transiently transfected with multiple reporter transcription units (MRTUs) in 6-well plates using FuGene 6 reagent (Roche; 3 ml FuGene/1 mg DNA). The MRTU constructs are regulated by a cis-regulating element (promoter). […] A major difference between the CIS and TRANS system is that in CIS activities of endogenous TFs are measured, whereas the TRANS assay evaluates changes in activities of exogenous, chimeric NR-Gal4 proteins. […] At the end of 24 hour incubation, total RNA was isolated using TriZol reagent (Invitrogen). The isolated RNA is then reverse-transcribed using oligo(dT) primer and Mo-MLV reverse transcriptase (Invitrogen) with DNAse I (Ambion) treatment for 30 min. The one-tenth of the produced cDNA was amplified by PCR using Taq DNA polymerase (Invitrogen) and two reporter sequence-specific primers. The PCR products were fluorescently labeled by primer extension with 6-arboxyfluorescein (6-FAM) 5'-labeled reporter sequence-specific primer (2 min at 95 C, 20 s at 68 C and 10 min at 72 C) and these products were digested with 5U of HpaI (New England Biolabs) for 2h at 37 C. The fragments were purified using Qiaquick PCR columns (Qiagen), analyzed on an ABI 3130xL genetic analyzer (Applied Biosystems) with peak positions identified by using a set of X-rhodamine (ROX)-labeled MapMarker1000 molecular weight standards (BioVentures). The raw capillary electrophoresis data was processed using Attagraph software (Attagene).

| Structure (SMILES) | AC50 | outcome |
| --- | --- | --- |
| CC(=O)O[C@]1(C(C)=O)CC[C@H]2[C@@H]3C[C@H](C)C4=CC(=O)CC[C@]4(C)[C@H]3CC[C@@]21C | 16.8 µM (active) |  |
| COc1ccnc(CS(=O)c2nc3cc(OC(F)F)ccc3[nH]2)c1OC (stereo not given) |  | inactive |
| CCCC(=O)c1cc(O)c(O)cc1O |  | inactive |
| CCCCc1ccc(N)cc1 |  | inactive |
| c1ccc2[nH]ccc2c1 |  | inactive |
| CC(C)C(C)(C)C(C)(C)C(C)(C)S |  | inactive |
| Clc1nc(C(Cl)(Cl)Cl)c(Cl)c(Cl)c1Cl |  | inactive |
| CCCCC(CC)COC(=O)/C=C\C(=O)OCC(CC)CCCC (stereo not given) |  | inactive |
| CCc1c(C)cc(N)c(CC)c1N |  | inactive |
| CCCCCCCCCOC(C)=O |  | inactive |
| CCCCCCCCCCC(CO)CCCCCCCC (stereo not given) |  | inactive |
| NCCCCCCN |  | inactive |
| CCCCCCOC(=O)CC |  | inactive |
| C=C(C)C(=O)O[C@H]1C[C@@H]2CC[C@@]1(C)C2(C)C |  | inactive |
| CCC(C)(O)CCC=C(C)C (stereo not given) |  | inactive |
| CC(C)=CCCC(C)CC=O (stereo not given) |  | inactive |
| Clc1ccc2c(c1)C(N1CCNCC1)=Nc1ccccc1O2 |  | inactive |
| CCC(=O)OCc1ccccc1 |  | inactive |
| CC(C=O)Cc1ccc(C(C)C)cc1 (stereo not given) |  | inactive |
| CC(C)(C)NC(N)=O |  | inactive |

| Structure (SMILES) | AC50 | outcome |
| --- | --- | --- |
| CC(C)(CO)[N+](=O)[O-] |  | inactive |
| CCCCCCCCCC=O |  | inactive |
| O=C1CCCCCCCCCCCCCCO1 |  | inactive |
| CC1(C)CCC(C)(C)c2cc(C(=O)Nc3ccc(C(=O)O)cc3)ccc21 |  | inactive |
| BrC1CCC(Br)C(Br)CCC(Br)C(Br)CCC1Br (stereo not given) |  | inactive |
| Cc1ccc(C=O)cc1 |  | inactive |
| C/C=C(\C)C(=O)OCc1ccccc1 |  | inactive |
| ClCCCl |  | inactive |
| O=C(O)CCCCC1CCSS1 (stereo not given) |  | inactive |
| CC(O)C(C)O (stereo not given) |  | inactive |
| CC(C)=CCC[C@](C)(O)[C@@H]1CC=C(C)CC1 |  | inactive |
| C=C(C)C(=O)OCc1ccccc1 |  | inactive |
| OCc1cccnc1 |  | inactive |
| COC(=O)c1ccc(C)cc1 |  | inactive |
| CC1CCC(C(C)(C)O)CC1 (stereo not given) |  | inactive |
| CCCCCCCCCCCCCCCCCC(=O)OCC(CC)CCCC (stereo not given) |  | inactive |
| CN1Cc2c(N)cccc2C(c2ccccc2)C1 (stereo not given) |  | inactive |
| CNC(=O)Oc1ccc2c(c1)[C@]1(C)CCN(C)[C@@H]1N2C |  | inactive |
| CCCc1ccccc1O |  | inactive |
| Nc1nc2ccc([N+](=O)[O-])cc2s1 |  | inactive |
